Several values for one entry are separate records, joined by “and”; a condition that tells them apart may be missing. Identical values can stand only once. Records with an inconclusive call do not appear. Activity calls are given as the source filed them. Unless noted, how the calls were made is not given here.
Assays:
[1] = qHTS profiling of the MIPE4 collection as inhibitors of Plasmodium falciparum (3D7) proliferation (AID 743344);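 further: scaled between DMSO vehicle wells and 0.29 µM artemisinin as full inhibition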; details: P. falciparum 3D7 in erythrocytes, SYBR Green DNA fluorescence, 72 h; at 28.5 µM unless noted
Method in brief: (§1)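 Parasite DNA was quantified by SYBR Green I fluorescence (ex 485, em 535 nm) after overnight lysis in saponin/Triton buffer at room temperature. Cultures at 0.3% parasitemia and 2.5% hematocrit were first exposed to compound for 72 h at 37 C; signals were normalised to artemisinin (0.29 uM) and vehicle wells.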

[2] = qHTS profiling of the MIPE4 collection as inhibitors of Plasmodium falciparum (DD2) proliferation (AID 743345); details: P. falciparum Dd2 in erythrocytes, SYBR Green DNA, 72 h; at 28.5 µM unless noted
Method in brief: as §1

[3] = qHTS profiling of the MIPE4 collection as inhibitors of Plasmodium falciparum (DD2) proliferation (Rep 2) (AID 743346); details: P. falciparum Dd2 in erythrocytes, SYBR Green DNA, 72 h; at 28.5 µM unless noted
Method in brief: as §1

[4] = qHTS profiling of the MIPE4 collection as inhibitors of Plasmodium falciparum (HB3) proliferation (AID 743347);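 further: plate controls were DMSO vehicle wells for no effect and artemisinin wells for full effect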; details: P. falciparum HB3 in erythrocytes, SYBR Green DNA, 72 h; at 28.5 µM unless noted
Method in brief: as §1

[5] = High-throughput drug toxicity screening in the BPDCN cell line Gen2.2 (AID 1224824); details: Gen2.2 BPDCN cells; at 45.8 µM (top of the series) unless noted;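 further: cells exposed to compounds for 48 h before reading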
Method in brief: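 CellTiter-Glo luminescence after 48 h compound exposure of Gen2.2 cells; percent activity set with DMSO as 100% and bortezomib (9.2 uM final) as 0%. Cells seeded at 500 per well, RPMI + 10% FBS, 37 °C.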

[6] = High-throughput drug toxicity screening in the BPDCN cell line Cal-1 (AID 1224825); details: Cal-1 BPDCN cell viability, qHTS; at 45.8 µM (top of the series) unless noted
Method in brief: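 CellTiter-Glo luminescence after 48 h compound exposure; percent activity scaled with DMSO as 100% and bortezomib (9.2 uM final) as 0%. Cal-1 cells seeded at 500/well in RPMI, 10% FBS, no phenol red.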

[7] = qHTS assay for measurement of the activity of small molecule inhibitors on Zika virus induced Caspase-3 activity in human iPSC derived neural progenitor cells (hNPCs) (AID 1224857; active means well fitted curve in the direction sought with a large enough effect; an effect the other way counts as inactive or inconclusive; further: % of control where 0% means no effect; nearly all actives have a fitted effect of over 65% in size)
Method in brief: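 Zika virus (2 FFU/cell) infection of human iPSC-derived NPCs, 6 h, following 1 h compound preincubation. Read-out: Caspase-Glo 3/7 luminescence.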

[8] = qHTS assay for measurement of the activity of small molecule inhibitors on Zika virus induced Caspase-3 activity in human astrocytoma cells (AID 1224859; active means well fitted curve in the direction sought with a large enough effect; an effect the other way counts as inactive or inconclusive;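 further: plate controls were ZIKV-infected untreated cells for no effect and uninfected cells for full effect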)
Method in brief: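 Caspase activation in ZIKV-infected SNB-19 cells (2 FFU/cell, 6 h) measured by Caspase-Glo 3/7 luminescence after 30 min RT; compound pre-incubated 1 h; normalised to uninfected and infected controls.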

[9] = qHTS Assay for Identifying Gametocytocidal Compounds (AID 743244; active means well fitted curve in the direction sought with a large enough effect; an effect the other way counts as inactive or inconclusive;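 further: on the % scale 0 is the no-effect control and ±100 the full control effect; actives lower the fluorescent signal which means gametocytes are killed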); details: P. falciparum 3D7 stage III-V gametocytes, alamarBlue, 72 h; max response: stronger effect = lower value
Method in brief: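 Fluorescence at Ex 525/Em 598 nm, recorded 24 h after alamarBlue addition, reports residual metabolic activity of 3D7 gametocytes (stages III–V) following 72 h compound exposure at 37 °C, 5% CO2.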

[10] = qHTS profiling for inhibitors of Plasmodium falciparum (3D7) proliferation (AID 743322);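 further: infected erythrocytes exposed to compound for 72 h before lysis; 100% = DMSO vehicle wells and 0% = 0.29 µM artemisinin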; details: P. falciparum 3D7 proliferation; at 28.7 µM (top of the series)
Method in brief: as §1

[11] = qHTS profiling for inhibitors of Plasmodium falciparum (DD2) proliferation (AID 743323); details: lower = more inhibition; at 28.7 µM (top of the series)
Method in brief: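 1536-well qHTS; infected RBCs 0.3% parasitemia/2.5% Hct final; cpd 72 h 37 C 5% CO2; lysis buffer + SYBR Green I, o/n RT dark; FI 485/535; norm. to 0.29 uM artemisinin and DMSO, plate-stack corrected.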

[12] = qHTS assay for small molecule agonists of the antioxidant response element (ARE) signaling pathway measured by Nrf2-dependant transcriptional activity (AID 720636; active means well fitted curve in the direction sought with a large enough effect in the repeat runs; an effect the other way counts as inactive or inconclusive;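 further: HepG2 cells with an ARE-driven luciferase reporter; % of control where 0% means no effect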)
Method in brief: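 Attachment 6 hr at 37 C, then compound versus DMSO vehicle for 16 hr in ARE-luc HepG2 cells (1% dialyzed FBS); luminescence recorded 30 min after ONE-Glo addition at room temperature.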

[13] = qHTS assay for small molecule antagonists of the retinoid-related orphan receptor gamma (ROR-gamma) signaling pathway - cell viability counter screen (AID 720652; active means well fitted curve in the direction sought with a large enough effect in the repeat runs; an effect the other way counts as inactive or inconclusive;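 further: CHO reporter cells with doxycycline-induced ROR-gamma expression; compound exposure lasted 16 hr before ATP read; on the % scale 0 is the no-effect control and ±100 the full control effect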)
Method in brief: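 Cytotoxicity counter screen: intracellular ATP (CellTiter-Glo luminescence) measured in the doxycycline-induced CHO RORE-luciferase reporter line after 16 hr compound exposure at 37 C, 5% CO2.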

[14] = qHTS assay for small molecule agonists of the antioxidant response element (ARE) signaling pathway measured by Nrf2-dependant transcriptional activity - cell viability counter screen (AID 720653; active means well fitted curve in the direction sought with a large enough effect in the repeat runs; an effect the other way counts as inactive or inconclusive; further: on the % scale 0 is the no-effect control and ±100 the full control effect); details: ARE-bla HepG2 viability, CellTiter-Glo ATP luminescence, 16 h; max response: stronger effect = lower value
Method in brief: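 ARE-bla HepG2 cells treated with compounds for 16 h at 37C; this counter screen measures viability as intracellular ATP by CellTiter-Glo luminescence after 30 min at room temperature.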

[15] = qHTS assay for cell viability of HEK293 cells (AID 743288; active means well fitted curve in the direction sought with a large enough effect; an effect the other way counts as inactive or inconclusive; further: on the % scale 0 is the no-effect control and ±100 the full control effect; nearly all actives have a fitted effect of over 50% in size); details: ATP luminescence (CellTiter-Glo), 18 h; max response: stronger effect = lower value
Method in brief: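 ATP luminescence (CellTiter-Glo) reports metabolically competent cell number after parental HEK293 cells, 2,000/well, were treated with DMSO-dissolved compounds for 18 h at 37 C; reagent incubation 30 min, room temperature.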

[16] = qHTS assay for cell viability of the p53RE-bla HCT-116 cell line (AID 743292; active means well fitted curve in the direction sought with a large enough effect; an effect the other way counts as inactive or inconclusive; further: on the % scale 0 is the no-effect control and ±100 the full control effect; nearly all actives have a fitted effect of over 55% in size)
Method in brief: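 Compound-exposed HCT-116 (p53RE-bla) cells, 4,000 per well, were kept 16 h at 37 C following a 5 h preincubation. Cell number was estimated from total ATP by CellTiter-Glo luminescence read after 30 min at room temperature.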

SMILES	parasite growth, % of DMSO control [1]	parasite growth remaining, % of DMSO control (lower = more inhibition) [2]	parasite growth, % of control (lower = inhibition) [3]	growth, % of control [4]	cell viability, % of control (lower = more cytotoxic) [5]	viability (% of control) [6]	Potency [7]	Potency [8]	max response [9]	remaining parasite growth % (stronger effect = lower value) [10]	activity, percent of control [11]	outcome [12]	Potency [13]	max response [14]	max response [15]	Potency [16]
Nc1nc(=S)c2[nH]cnc2[nH]1	93.4%	101%	51.3%	216%	51.9%	7.77%	inactive	inactive	–	–	–	–	–	–	–	–
CCOc1cc(N)c(Cl)cc1C(=O)NCC1CN(Cc2ccc(F)cc2)CCO1 (configuration not stated)	105%	101%	178%	99%	376%	98.6%	inactive	inactive	–	–	–	–	–	–	–	–
COc1ccc(-c2ccc3cc(C(=O)O)ccc3c2)cc1C12CC3CC(CC(C3)C1)C2	66.2%	98.8%	58.3%	111%	521%	112%	inactive	inactive	23.8% (inactive)	–	–	–	–	–	–	–
CC(C(=O)O)c1ccc2c(c1)CC(=O)c1ccccc1S2 (configuration not stated)	69.8%	92.6%	187%	97.8%	113%	19.4%	inactive	inactive	43% (inactive)	–	–	–	–	–	–	–
CCCc1cc(C(N)=S)ccn1	6.05%	65.8%	14%	6.05%	119%	93.7%	inactive	inactive	4.17% (inactive)	–	–	–	–	–	–	–
CCOC(=O)c1ccc(OC(=O)CCCCCN=C(N)N)cc1	93%	89.5%	118%	80.6%	186%	106%	inactive	inactive	-8.62% (inactive)	–	–	–	–	–	–	–
CCCCOc1ccc(CC(=O)NO)cc1	11.6%	14.7%	16.4%	5.4%	37%	29%	inactive	inactive	–	–	–	–	–	–	–	–
COc1nc(N)nc2c1ncn2[C@@H]1O[C@H](CO)[C@@H](O)[C@@H]1O	77.9%	85.4%	37.8%	85.6%	82.2%	78%	inactive	inactive	–	–	–	–	–	–	–	–
Nc1nc(F)nc2c1ncn2[C@@H]1O[C@H](CO)[C@@H](O)[C@@H]1O	–	19.5%	12%	–	9.4%	3.53%	inactive	inactive	0.368% (inactive) and 0.376% (inactive)	–	–	–	–	–	–	–
Cc1onc(-c2ccccc2Cl)c1C(=O)N[C@@H]1C(=O)N2[C@@H]1SC(C)(C)[C@@H]2C(=O)O	86.7%	94.6%	79%	108%	168%	97.4%	inactive	inactive	-11.3% (inactive)	–	–	–	–	–	–	–
C[C@@H](NCCCc1cccc(C(F)(F)F)c1)c1cccc2ccccc12	16.2%	18.5%	10.9%	4.3%	264%	110%	inactive	inactive	–	–	–	–	–	–	–	–
CN1CCN(c2c(F)cc3c(=O)c(C(=O)O)cn4c3c2OCN4C)CC1	90.8%	95.5%	77.3%	73.2%	170%	117%	inactive	inactive	–	–	–	–	–	–	–	–
NC1(c2ccc(-c3nc4ccn5c(=O)[nH]nc5c4cc3-c3ccccc3)cc2)CCC1	5.65%	17.9%	7.57%	8.07%	7.66%	4.61%	inactive	inactive	–	36.9% and -1.39%	14.1% and -0.386%	–	–	–	–	–
CC(C)OC(=O)C(C(=O)OC(C)C)=C1SC=CS1	89%	117%	72.6%	91.6%	159%	94.2%	inactive	inactive	13.6% (inactive)	–	–	–	–	–	–	–
COc1c(N2CCNC(C)C2)c(F)cc2c(=O)c(C(=O)O)cn(C3CC3)c12 (configuration not stated)	17.5%	11.3%	23.4%	21.7%	111%	78%	inactive	inactive	-5.93% (inactive)	–	–	–	–	–	–	–
COC(c1ccccc1)(c1ccccc1)[C@H](Oc1nc(C)cc(C)n1)C(=O)O	102%	102%	81.2%	105%	195%	121%	inactive	inactive	8.54% (inactive)	–	–	–	–	–	–	–
NS(=O)(=O)c1cc2c(cc1Cl)NC(C(Cl)Cl)NS2(=O)=O (configuration not stated)	84.2%	86.3%	65%	60.5%	43.4%	94.1%	inactive	–	6.12% (inactive)	–	–	–	–	–	–	–
Cc1ncc([N+](=O)[O-])n1CCO	88.2%	101%	96.3%	85.1%	180%	76.6%	inactive	–	-1.29% (inactive)	–	–	inactive	inactive	-1.04% (inactive)	-4.68% (inactive)	inactive
COc1cc(NCc2ccc3nc(N)nc(N)c3c2C)cc(OC)c1OC	15.9%	7.41%	10.9%	19.6%	8.74%	3.95%	inactive	inactive	–	–	–	–	–	–	–	–
COc1cc2c(Nc3ccc(Br)cc3F)ncnc2cc1OCC1CCN(C)CC1	5.79%	7.29%	12.4%	3.4%	3.75%	5.58%	inactive	–	–	-1.51%	3.65%	–	–	–	–	–
CC(C)(C)C(=O)OCOP(=O)(COCCn1cnc2c(N)ncnc21)OCOC(=O)C(C)(C)C	68.2%	96.8%	97.4%	82.4%	3.53%	2.56%	inactive	–	–	–	–	–	–	–	–	–
C[C@@H](CN1CC(=O)NC(=O)C1)N1CC(=O)NC(=O)C1	74.5%	88.1%	105%	65.5%	147%	14.7%	inactive	–	9.49% (inactive)	–	–	–	–	–	–	–
CCC(C)(C)c1ccc(CC(C)CN2C[C@@H](C)O[C@@H](C)C2)cc1 (some centres not stated)	17.4%	82.2%	39%	26.4%	129%	108%	inactive	–	–	–	–	–	–	–	–	–

Reference: PubChem BioAssay (NCATS)
